GALK inh: blocks human galactokinase activity | P51570 | Potency, µM (top dose mostly 57.5 µM), most hits filed as inhibitors | Purified GALK, Kinase-Glo residual ATP luminescence | 270,000 compounds, 0.007% hits
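Compounds were pin-transferred into ATP buffer (35 uM final), then GALK plus galactose (5 nM, 100 uM final) was added. After 1 h at room temperature, Kinase-Glo Plus was added and luminescence read after 10 min.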
PKM2 activator: activators of human pyruvate kinase M2. Potency, µM (titrated, usually from 57.5 µM), hits mostly activators. 260,000 compounds, 0.34% hits. purified PKM2, Kinase-Glo ATP luminescence, activation; response scale: 0% is enzyme alone, no compound. P14618; also: nearly all actives have a fitted effect of over 55% in size
Target sequence (P14618 whole entry, looked up): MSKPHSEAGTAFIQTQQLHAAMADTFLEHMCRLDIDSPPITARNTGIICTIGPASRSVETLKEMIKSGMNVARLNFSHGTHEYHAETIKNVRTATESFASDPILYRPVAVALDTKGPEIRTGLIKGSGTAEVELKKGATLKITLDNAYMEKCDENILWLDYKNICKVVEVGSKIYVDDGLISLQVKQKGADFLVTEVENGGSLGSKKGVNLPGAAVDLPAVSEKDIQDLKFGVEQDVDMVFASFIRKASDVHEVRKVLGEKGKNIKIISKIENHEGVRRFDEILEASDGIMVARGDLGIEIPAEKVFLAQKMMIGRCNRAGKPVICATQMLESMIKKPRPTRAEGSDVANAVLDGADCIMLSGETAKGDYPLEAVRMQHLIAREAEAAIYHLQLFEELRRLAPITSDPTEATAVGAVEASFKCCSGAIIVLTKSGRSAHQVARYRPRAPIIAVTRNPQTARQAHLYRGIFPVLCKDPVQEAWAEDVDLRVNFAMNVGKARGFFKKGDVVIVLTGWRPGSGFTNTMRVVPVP
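Purified hPK-M2 (>95%) run at intermediate activity with 0.1 mM ADP and 0.5 mM PEP in 50 mM imidazole pH 7.2, KCl, MgCl2; 1 h room temperature. ATP formed read by Kinase-Glo luminescence; normalized to uninhibited and no-enzyme controls.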
TrxR1 inh: blocks rat thioredoxin reductase 1 | O89049 | recombinant rTrxR1, NADPH fluorescence consumption, selenite substrate | Potency, µM (series often up to 114 µM), actives largely listed as inhibitors | 390,000 compounds, 1% hits; also: nearly all actives have a fitted effect of over 65% in size
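Rat TrxR1 (90 nM in the dispensed reagent) was pre-reduced with 400 uM NADPH for 5 min at room temperature, then incubated with compound for 15 min. After 400 uM selenite was added, NADPH fluorescence (Ex 340/Em 450 nm) was followed for 8 min.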
PI4K2A inh: inhibitors of human PI4K2A; Q9BTU6; purified PI4K2A, ADP-Glo luminescence, 1 h; hits give low values; activity change, negative = inhibition, % at 76.9 µM; 420,000 compounds, 0.13% hits; AID 1346378; in the data active = activity change below about -50%; inconclusive = mostly about -30% to -49%
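ADP-Glo luminescence measured ADP generated by PI4K2A enzyme (4 ug/mL before mixing) with 1.2 mM PI substrate (pre-mix) and 300 microM ATP (pre-mix). Tris pH7.5 buffer with MgCl2, Triton X-100; 1 h reaction at ambient temperature.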
TrxR1 substrate: rat thioredoxin reductase 1 substrate activity; O89049; Potency, µM (top dose mostly 114 µM); 390,000 compounds, 0.01% hits; purified TrxR1 substrate turnover, NADPH consumption readout; also: nearly all actives have a fitted effect of over 50% in size
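Rat TrxR1, dispensed at 90 nM, was prereduced with 400 uM NADPH (final) for 5 min at ~22 deg C, then incubated with compound 15 min before 400 uM selenite. A first-read NADPH fluorescence drop versus no-compound background flagged substrates.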
Numbers stand for hits; - = inactive; ? = inconclusive; . = not tested or not shown; ! = not confirmed by another sample; [ ] = remark or other dose. The list is not random: actives were taken first. Their share in the collection is about 1.2%. Unless noted, calls follow the shape of the dose curve; as a rule, active = well fitted curve in the direction sought with a large enough effect; inconclusive = small, poorly fitted or top-dose-only effect, or another doubt; inactive = no such curve, though single readings can be large; an effect the other way counts as inactive or inconclusive.

SMILES | GALK inh | PKM2 activator | TrxR1 inh | PI4K2A inh | TrxR1 substrate
O=C(O)c1ccc2cc(-c3ccc(O)c(C45CC6CC(CC(C6)C4)C5)c3)ccc2c1 | . | - | . | . | .
COc1ccc(C(=O)NCC23C=CC(O2)C2C(=O)N(Cc4ccccc4)C(=O)C23)cc1 (stereo unspecified) | - | - | 25.1µM | - | -
Cc1cccc(N2C(=O)CC(Sc3ccccc3C(=O)O)C2=O)c1 (stereo unspecified) | - | ? | 56µM | - | -
CNC(=O)c1c(C)[nH]c(=S)c(C#N)c1-c1ccco1 | - | - | 13µM | - | -
COC(=O)C1=C(C)N(Cc2ccccc2)C(=O)/C1=C\c1ccco1 | - | - | 50µM | - | -
Cc1occc1-c1nnc(SCC(=O)c2ccc(Cl)cc2)n1C | - | - | ? | - | -
CCc1nnc(NC(=O)c2nc(S(=O)(=O)Cc3ccccc3)ncc2Cl)s1 | - | . | 45µM | - | -
CSc1nnc(NC(=O)c2nc(S(=O)(=O)Cc3ccccc3F)ncc2Cl)s1 | - | -[0.46 µM] | 40µM | - | -
Cc1ccc(CNC(=O)c2cc(=O)c3cc(C)cc(C)c3o2)cc1 | . | . | - | - | -
C1=Cc2ccccc2/C1=C\c1cc[cH-]c1.[Fe+2].c1cc[cH-]c1 | . | . | 3.2µM | . | -
O=C(N/N=C/c1ccc(N2CCOCC2)o1)c1cccc(C(F)(F)F)c1 | - | - | 7.08µM | - | -
C/C=C\C=C/C(=O)Nc1cccc(C2=NOC3(C2)C[C@@H](C(N)=O)N(C(=O)CCCCC)C3)c1 (stereo partly specified) | - | ? | 14µM | - | -
COCCn1c(C)c(C)c(S(=O)(=O)c2ccccc2)c1N | - | . | 20µM | - | -
COc1cc(NS(=O)(=O)c2ccc(C)cc2C)cc(OC)c1OC | - | ? | - | - | -
COC(=O)c1ccccc1NC(=O)c1nc(S(=O)(=O)Cc2ccccc2)ncc1Cl | - | . | 8.9µM | - | -
CC(C)[C@H](NC(=O)c1ccc(Cl)cc1)C(=O)OCC(=O)N1CCN(c2ccccc2)CC1 | . | . | 32µM | - | -
Cc1ccc(S(=O)(=O)ON2C(=O)c3ccccc3C2=O)c(C)c1 | - | - | 3.55µM | - | -
CCN(CC)C(=O)c1ccc(S(=O)(=O)Cc2ccc(C)cc2)c([N+](=O)[O-])c1 | - | . | 32µM | - | -
NCCCS(=O)(=O)O | . | - | 10.6µM! | - | -
O=C(CSc1nnc(SCc2cccc3ccccc23)s1)c1ccc(F)cc1 | . | . | . | - | .
CCCCNC(=O)C[C@@H]1C[C@@]2(C(=O)OC)CCCCC=C2N(CCC2=CCCCC2)C1=O | . | . | . | - | .
O=C(c1ccc(F)c(F)c1)N1CCC(Oc2cccnc2)CC1 | . | . | . | - | .
COC(=O)c1ccc(C(=O)OC)c(NC(=O)C2CC2)c1 | - | - | - | - | -
COc1ccc(NC(=O)CSc2nnc3c(n2)[nH]c2ccc(S(=O)(=O)N(C)C)cc23)c(OC)c1 | . | . | - | . | -
O=C(NCCc1nc2ccccc2n1CCOc1cccc2ccccc12)C1CCCCC1 | . | . | - | . | -
SMILES | GALK inh | PKM2 activator | TrxR1 inh | PI4K2A inh | TrxR1 substrate
O=[N+]([O-])c1ccc2c(c1)C=C/C2=C/c1ccccc1 | . | . | ? | . | -
Cc1ccc(-c2c(NC(=O)c3cccc(C)c3)nc3ncccn23)cc1 | . | . | . | - | .
CN(C(=O)COC(=O)c1nc(Cl)c(Cl)c(Cl)c1Cl)C1CCS(=O)(=O)C1 (stereo unspecified) | - | - | 14µM | - | -
COC(=O)/C(=C/c1c[nH]c2ccccc12)NC(C)=O | - | - | - | - | -
COC(=O)c1ccc(C(=O)OC)c(NC(=O)/C=C/C(=O)O)c1 | - | - | 44.7µM | - | -
CC(C)Cn1cnc2c(SCc3ccccc3Cl)nc(N)nc21 | . | . | - | - | -
CCn1nc(C)cc1-c1nnc(SCC(=O)Nc2ccccc2)n1CCCOC | . | - | - | - | -
O=[N+]([O-])c1ccc2c(c1)S(=O)(=O)C=C2 | . | . | 2.1µM | - | -
Cc1nn(S(=O)(=O)c2cccs2)c(C)c1Sc1ccc([N+](=O)[O-])cc1 | - | - | - | - | -
O=C(CCl)Nc1ccccc1C(=O)c1ccccc1 | - | - | 20µM | - | -

Compound activity: PubChem, National Center for Advancing Translational Sciences (NCATS)
